# Structures can show the parent of a compound that is named as a salt.
# How the values were obtained:
# Settings in all cases: incubation time: 27 h, anaerobic, 37 °C;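 for the amine columns active = adjusted P below 0.05 in both replicates with a change the same way and a mean fold change under 0.8 or over 1.25; inactive = the rest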
# [1] = system: Clostridium sporogenes DSM 1664; test: growth (OD595) fold change vs plate DMSO controls (fold change (ratio)); higher = more growth
# In short: (§1)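 The 96-well mGAM cultures had been kept anaerobic for 27 h at 37 °C before being shaken and read at 595 nm. Blank subtraction, compound background correction with 20 µM compound solutions in water, and a calibration factor of 5 turned the readings into OD. Growth is given as the fold change versus the median of plate DMSO controls. Fold changes above 1.5 were set to NA, and the values are means of 2 biological replicates.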
# Escherichia coli IAI1 [2] = test: as above
# In short: as §1
# [3] = system: Klebsiella aerogenes DSM 30053; test: as above
# In short: as §1
# [4] = system: Ruminococcus gnavus DSM 108212; test: as above
# In short: as §1
# [5] = system: Klebsiella aerogenes DSM 30053; test: fold change of Histamine concentration vs plate DMSO controls (fold change (ratio)); higher = more amine produced, active = hit call of the paper (significant change in both replicates, either direction)
# In short: (§2)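 Amine values are fold changes relative to DMSO-only wells on the same plate. They derive from 27 h, 37 °C anaerobic mGAM cultures of four gut bacterial strains in 80 µL wells, dosed at 20 µM final, or 50 µM final for sweeteners. Extraction of the whole culture, LC–triple-quadrupole MS in dynamic MRM mode, external calibration curves and within-batch drift correction were used, with 2 biological replicates averaged.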
# [6] = system: Clostridium sporogenes DSM 1664; test: fold change of Tryptamine concentration vs plate DMSO controls (fold change (ratio)); higher = more amine produced, active = hit call of the paper (significant change in both replicates, either direction)
# In short: as §2
# [7] = system: Ruminococcus gnavus DSM 108212; test: as above
# In short: as §2
# Escherichia coli IAI1 [8] = test: fold change of Putrescine concentration vs plate DMSO controls (fold change (ratio)); higher = more amine produced, active = hit call of the paper (significant change in both replicates, either direction)
# In short: as §2
# [9] = system: Klebsiella aerogenes DSM 30053; test: as above
# In short: as §2
# Escherichia coli IAI1 [10] = test: fold change of Cadaverine concentration vs plate DMSO controls (fold change (ratio)); higher = more amine produced, active = hit call of the paper (significant change in both replicates, either direction)
# In short: as §2
# [11] = system: Klebsiella aerogenes DSM 30053; test: as above
# In short: as §2
# [12] = system: Ruminococcus gnavus DSM 108212; test: fold change of 2-Phenylethylamine concentration vs plate DMSO controls (fold change (ratio)); higher = more amine produced, active = hit call of the paper (significant change in both replicates, either direction)
# In short: as §2
SMILES,growth [1],growth (Escherichia coli IAI1 [2]),growth [3],growth [4],fold change of Histamine concentration [5],fold change of Tryptamine concentration [6],fold change of Tryptamine concentration [7],fold change of Putrescine concentration (Escherichia coli IAI1 [8]),fold change of Putrescine concentration [9],fold change of Cadaverine concentration (Escherichia coli IAI1 [10]),fold change of Cadaverine concentration [11],fold change of 2-Phenylethylamine concentration [12]
CC(C)n1c(/C=C/C(O)CC(O)CC(=O)O)c(-c2ccc(F)cc2)c2ccccc21 (stereo not given) [Fluvastatin sodium salt] (20 µM),0.95,0.995,0.987,0.918,0.914 (inactive),0.881 (inactive),1.04 (inactive),1.02 (inactive),1.05 (inactive),1.07 (inactive),1.03 (inactive),0.984 (inactive)
CCC(=O)[C@@]1(C)[C@H](C)C[C@H]2[C@@H]3CCC4=CC(=O)C=C[C@]4(C)[C@H]3[C@@H](O)C[C@@]21C [Rimexolone] (20 µM),1.08,0.953,1.01,1.07,1.02 (inactive),0.98 (inactive),1.05 (inactive),0.983 (inactive),1 (inactive),1.01 (inactive),0.991 (inactive),1.04 (inactive)
Nc1c2c(nc3ccccc13)CCCC2 [Tacrine hydrochloride] (20 µM),0.896,0.951,0.932,0.696,1.05 (inactive),1.03 (inactive),1.12 (inactive),0.945 (inactive),0.94 (inactive),1.04 (inactive),1.15 (inactive),1.32 (active)
CCC(=O)OCC(=O)[C@@]1(OC(=O)CC)[C@H](C)C[C@H]2[C@H]3[C@H]([C@@H](O)C[C@@]21C)[C@@]1(C)C=CC(=O)C=C1C[C@H]3Cl [Alclometasone dipropionate] (20 µM),1.15,1.07,1.01,0.881,1.04 (inactive),1 (inactive),0.947 (inactive),1.03 (inactive),1.02 (inactive),0.986 (inactive),0.997 (inactive),0.97 (inactive)
CNCC(O)c1ccc(O)c(O)c1 (stereo not given) [Racepinephrine hydrochloride] (20 µM),1.15,1.07,1.27,1.24,0.938 (inactive),1.05 (inactive),1.05 (inactive),1.01 (inactive),1.02 (inactive),0.94 (inactive),1.03 (inactive),1.05 (inactive)
C#C[C@]1(O)CC[C@H]2[C@@H]3CCC4=CC(=O)CC[C@@H]4[C@H]3CC[C@@]21C [Norethindrone] (20 µM),1.09,0.973,1,1.22,1.11 (inactive),1.01 (inactive),1.03 (inactive),0.962 (inactive),1.03 (inactive),0.98 (inactive),0.989 (inactive),1.04 (inactive)
COC(=O)C1=C(C#N)NC(C)=C(C(=O)OC(C)C)C1c1cccc([N+](=O)[O-])c1 (stereo not given) [Nilvadipine] (20 µM),1.01,1.18,0.953,0.932,0.971 (inactive),1.1 (inactive),1.24 (inactive),1.15 (inactive),0.936 (inactive),1.03 (inactive),1.02 (inactive),1.44 (active)
CCN(CC)CCNc1ccc(CO)c2sc3ccccc3c(=O)c12 [Hycanthone] (20 µM),1.05,1.03,1.03,0.939,0.979 (inactive),0.791 (active),0.917 (inactive),1.01 (inactive),0.993 (inactive),0.967 (inactive),1.01 (inactive),0.917 (inactive)
CCc1c(C)[nH]c2c1C(=O)C(CN1CCOCC1)CC2 (stereo not given) [Molindone hydrochloride] (20 µM),0.781,1.07,1,1.1,1.02 (inactive),1.02 (inactive),1.07 (inactive),1.03 (inactive),0.987 (inactive),0.906 (inactive),1.01 (inactive),1.08 (inactive)
O=C(CO)[C@@H](O)[C@H](O)[C@@H](CO)O[C@H]1O[C@H](CO)[C@@H](O)[C@H](O)[C@H]1O [Leucrose] (50 µM),0.936,0.999,1.01,0.99,1.02 (inactive),1.03 (inactive),0.993 (inactive),1.05 (inactive),1 (inactive),1.02 (inactive),0.992 (inactive),0.968 (inactive)
Cc1ccnc2c1NC(=O)c1cccnc1N2C1CC1 [Nevirapine] (20 µM),0.962,0.959,1.01,0.868,0.914 (inactive),1 (inactive),1.12 (inactive),0.955 (inactive),1.02 (inactive),1.02 (inactive),1.01 (inactive),1.12 (inactive)
"CC(C)NCC(O)c1ccc(O)c(O)c1 (single isomer, unassigned; (+)) [(+) Isoproterenol-(+)-bitartrate salt] (20 µM)",1.02,1.06,0.995,1.06,1.03 (inactive),1.01 (inactive),0.989 (inactive),0.979 (inactive),0.997 (inactive),0.976 (inactive),0.974 (inactive),0.984 (inactive)
Cc1cc(-n2c(=O)[nH]c(=O)n(C)c2=O)ccc1Oc1ccc(SC(F)(F)F)cc1 [Toltrazuril] (20 µM),1.1,0.997,1.05,1.09,0.976 (inactive),0.941 (inactive),0.792 (inactive),1.01 (inactive),1 (inactive),1.08 (inactive),1.01 (inactive),0.81 (inactive)
CCOC(=O)CC(=O)N1CCSC1COc1ccccc1OC (stereo not given) [Moguisteine] (20 µM),0.961,0.997,1.02,0.951,1.02 (inactive),1.06 (inactive),0.978 (inactive),0.997 (inactive),1.01 (inactive),1 (inactive),0.987 (inactive),0.994 (inactive)
CCN1CCC[C@H]1CNC(=O)c1c(OC)ccc(Br)c1OC [Remoxipride hydrochloride] (20 µM),1.09,1.03,0.988,1.01,1.04 (inactive),0.946 (inactive),0.945 (inactive),0.998 (inactive),1.02 (inactive),1.03 (inactive),0.989 (inactive),0.92 (inactive)
CC(=O)CCCCn1c(=O)c2c(ncn2C)n(C)c1=O [Pentoxifylline] (20 µM),1.01,0.995,1.06,0.929,1 (inactive),1.03 (inactive),0.965 (inactive),1 (inactive),1.02 (inactive),1.04 (inactive),1.02 (inactive),0.947 (inactive)
CCN1CCCC1CNC(=O)c1cc(S(N)(=O)=O)ccc1OC (stereo not given) [Sulpiride] (20 µM),0.968,1,0.981,1.18,1.05 (inactive),0.949 (inactive),1.03 (inactive),0.997 (inactive),1.02 (inactive),1.03 (inactive),0.991 (inactive),1.06 (inactive)
CCCCCCOc1ccccc1C(N)=O [Exalamide] (20 µM),1.34,0.997,1.03,1.23,0.934 (inactive),0.949 (inactive),0.95 (inactive),0.952 (inactive),1.01 (inactive),1.03 (inactive),0.997 (inactive),0.936 (inactive)
CC(Cc1cccc(C(F)(F)F)c1)NCCOC(=O)c1ccccc1 (stereo not given) [Benfluorex] (20 µM),1.08,0.988,0.966,0.795,1.02 (inactive),0.988 (inactive),0.786 (active),1.06 (inactive),1 (inactive),0.975 (inactive),0.99 (inactive),0.797 (inactive)
CCOc1ccc2nc(S(N)(=O)=O)sc2c1 [Ethoxzolamide] (20 µM),0.955,0.957,0.989,0.925,1.04 (inactive),0.934 (inactive),0.994 (inactive),1.27 (inactive),0.997 (inactive),0.981 (inactive),0.989 (inactive),1 (inactive)
Cc1c(Cl)cccc1Nc1ccccc1C(=O)O [Tolfenamic acid] (20 µM),1.18,1.01,1.06,1.14,0.917 (inactive),0.901 (inactive),0.951 (inactive),1.07 (inactive),0.984 (inactive),1.07 (inactive),1.01 (inactive),0.937 (inactive)
CCC1=C(C)CN(C(=O)NCCc2ccc(S(=O)(=O)NC(=O)N[C@H]3CC[C@H](C)CC3)cc2)C1=O [Glimepiride] (20 µM),1.02,1.03,1.02,0.969,0.985 (inactive),0.934 (inactive),0.995 (inactive),0.976 (inactive),0.997 (inactive),1.04 (inactive),0.993 (inactive),1.02 (inactive)
CCN1/C(=C/C=C/C=C/c2sc3ccccc3[n+]2CC)Sc2ccccc21 [Dithiazanine iodide] (20 µM),0.625,0.879,0.837,1.24,0.924 (inactive),0.849 (inactive),0.749 (active),1.05 (inactive),1.01 (inactive),1.07 (inactive),0.995 (inactive),0.699 (active)
Nc1nc(=O)[nH]cc1F [Flucytosine] (20 µM),1.01,0.897,0.986,1.03,1.07 (inactive),0.924 (inactive),0.987 (inactive),0.875 (inactive),1.02 (inactive),0.968 (inactive),0.979 (inactive),1.01 (inactive)
CC(C(O)c1ccc(O)cc1)N1CCC(Cc2ccccc2)CC1 (stereo not given) [Ifenprodil tartrate] (20 µM),1.02,1.12,1.03,0.985,0.977 (inactive),1.02 (inactive),1.03 (inactive),1.08 (inactive),0.973 (inactive),0.947 (inactive),1 (inactive),0.992 (inactive)
